PubChem BioAssay (Tox21)
Several values for one entry are separate records, joined by “and”; a condition that tells them apart may be missing. Equal values may be shown once. Records with an inconclusive call do not appear. Where a call stands in place of a potency, no number is given. A structure can be active in one record and inactive in another. Activity calls are given as the source filed them. Calls follow the shape of the full dose curve.

Assay: qHTS assay to identify small molecule antagonists of the sonic hedgehog signaling (Shh) pathway (AID 1259369); also: nearly all actives have a fitted effect of over 45% in size
Details: NIH/3T3 Gli1-Luc reporter, Shh antagonist, luminescence 24 h; series mostly up to 92.4 µM; activity change, negative = inhibition: at the top concentration
Procedure, shortened: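 Luminescence readout: firefly Luc under Gli1 response element in 3T3Gli1-Luc cells (NIH/3T3 clone). Antagonist mode, stimulation by conditioned medium; compound exposure 24hr at 37 C, 5% CO2.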
Potency is read from the fitted curve at half-maximal effect.

| SMILES | Potency | activity change, negative = inhibition |
| --- | --- | --- |
| O=C(O)CCC(=O)O | inactive |  |
| Oc1ccc(/C=C/c2cc(O)cc(O)c2)cc1 | 9.78 µM (active) and 17.2 µM (active) |  |
| Cc1ccc(C)c(OCCCC(C)(C)C(=O)O)c1 | inactive |  |
| O=C(O)c1[nH]n(-c2ccc(S(=O)(=O)O)cc2)c(=O)c1N=Nc1ccc(S(=O)(=O)O)cc1 | inactive and 57.1 µM (active) |  |
| CC(O)CN(CCN(CC(C)O)CC(C)O)CC(C)O (configuration not stated) | inactive |  |
| CCCCCCCCCCCCCCCC(=O)O | inactive |  |
| O=C(O)C(=O)O | inactive and 1.22 µM (active) |  |
| NC(=O)c1cnccn1 | inactive |  |
| Cc1ccccc1C(OCCN(C)C)c1ccccc1 (configuration not stated) | 27.3 µM (active) |  |
| c1ccc2[nH]ccc2c1 | 6.01 µM (active) and inactive |  |
| CC(C)(Oc1ccc(C2CC2(Cl)Cl)cc1)C(=O)O (configuration not stated) | inactive |  |
| CCCC(CCC)C(=O)O | inactive |  |
| O=C(O)CS | inactive and 30.9 µM (active) |  |
| COc1c2occc2cc2ccc(=O)oc12 | 24.3 µM (active) and inactive |  |
| O=c1ccc2ccccc2o1 | inactive |  |
| CCC1(c2ccccc2)C(=O)NCNC1=O | inactive |  |
| CCCNC(=O)NS(=O)(=O)c1ccc(Cl)cc1 | inactive |  |
| O=c1cc[nH]c(=S)[nH]1 | inactive |  |
| NC(=O)c1ccccc1O | inactive |  |

| SMILES | Potency | activity change, negative = inhibition |
| --- | --- | --- |
| Cn1cc[nH]c1=S | inactive |  |
| Cn1c(=O)c2[nH]cnc2n(C)c1=O | inactive |  |
| Cc1cc(=O)[nH]c(=S)[nH]1 | inactive |  |
| COc1ccc2[nH]cc(CCNC(C)=O)c2c1 | inactive |  |
| CC(C)[C@@H]1CC[C@@H](C)C[C@H]1O | inactive and 31.6 µM (active) |  |
| Nc1ccn([C@H]2CC[C@@H](CO)O2)c(=O)n1 | inactive |  |
| CC(=O)OCC(COC(C)=O)OC(C)=O | inactive |  |
| O=C(O)c1cc(N=Nc2ccc(S(=O)(=O)Nc3ccccn3)cc2)ccc1O | inactive |  |
| O=C1NC(=O)c2ccccc21 | inactive |  |
| O=C(C1CCCCC1)N1CC(=O)N2CCc3ccccc3C2C1 (configuration not stated) | inactive |  |
| Cc1ccc(S(=O)(=O)NC(=O)NN2CCCCCC2)cc1 | inactive |  |
| O=C(O)c1cccc([N+](=O)[O-])c1 | inactive |  |
| CC(=O)NS(=O)(=O)c1ccc(N)cc1 | inactive |  |
| O=C(O)c1cccnc1 | inactive |  |
| CC(O)CO (configuration not stated) |  | 20.7% (inactive) |
| CCCC(O)C(CC)CO (configuration not stated) | inactive |  |
| O=C(O)/C=C\C(=O)O | inactive |  |
| CC(=O)Nc1nnc(S(N)(=O)=O)s1 | inactive |  |
